Rows were chosen to be rich in hits. Some 1.1% of all compounds tested hit in one or more screens of this group.
OPRM1-OPRD1 inv: inverse agonist of human OPRM1-OPRD1 heterodimerization | P35372+P41143 | cell-based MOR-DOR heterodimer luminescence, inverse agonism | inhibition, % at 9.3 µM | hit rate 0.21% among 340,000; in the data active = inhibition above about 22%, passing the limit was not always enough;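 also: 0% = cells with DMSO and 100% = wells without cells with DMSO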
HTR5A ag: HTR5A agonism, opioid heterodimer counter-screen | hit rate 0.61% among 340,000 | P47898 | activation, % at 9.3 µM | AID 504692 | HTR5A agonist assay, luminescence, cell-based; in the data active = activation mostly above about 9.5%, no sharp cut-off; inactive = mostly below about 7.6%;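 also: 0% = cells with vehicle only and 100% = reference agonist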
Target sequence (P47898 whole entry, looked up): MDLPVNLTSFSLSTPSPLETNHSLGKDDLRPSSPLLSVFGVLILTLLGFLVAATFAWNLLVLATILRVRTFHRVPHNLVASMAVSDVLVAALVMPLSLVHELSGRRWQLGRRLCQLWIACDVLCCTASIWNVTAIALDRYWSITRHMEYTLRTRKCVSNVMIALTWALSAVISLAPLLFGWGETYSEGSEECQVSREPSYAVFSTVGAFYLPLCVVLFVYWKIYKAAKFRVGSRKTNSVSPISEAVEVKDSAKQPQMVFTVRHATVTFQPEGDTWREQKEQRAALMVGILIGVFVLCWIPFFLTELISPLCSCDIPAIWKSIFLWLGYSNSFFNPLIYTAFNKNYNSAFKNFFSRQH
HTR5A inv ctr: inverse agonist of human HTR5A in OPRM1-OPRD1 counter-screen. inhibition, % at 9.3 µM. AID 504634. HTR5A cell line, luminescence, inverse agonism. hit rate 0.083% among 340,000. P47898; in the data active = inhibition mostly above about 23%, no sharp cut-off; inactive = mostly below about 18%;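 also: 0% = cells with DMSO and 100% = no-cell wells with DMSO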
MOR-DOR ag-1: agonists of human mu-delta opioid receptor heterodimerization; cells, OPRM1-OPRD1 heterodimerization, luminescence; AID 504326; hit rate 0.3% among 340,000; activation, % at 9.3 µM; P35372+P41143;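 also: 0% = vehicle-treated cells and 100% = reference agonist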
MOR-DOR ag-2: counter-screen for HTR5A agonists: OPRM1-OPRD1 heterodimerization agonism. hit rate 13% among 800. U2OS counter-screen cells, complementation luminescence, 3 h. activation, % at 9.3 µM. shares compounds with HTR5A ag
HTR5A ag confirm: HTR5A (human) agonism, confirmation; activation, % at 9.3 µM; shares compounds with HTR5A ag; HTR5A agonist cell assay, luminescence; hit rate 17% among 800; in the data active = activation above about 17%;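 also: 0% = cells with vehicle only and 100% = full reference agonist response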
* hit, by the source's call; / = no result shown. Rule as the data show it, unless noted: active = activation above about 18%; inactive = the rest.

SMILES	OPRM1-OPRD1 inv	HTR5A ag	HTR5A inv ctr	MOR-DOR ag-1	MOR-DOR ag-2	HTR5A ag confirm
Cc1cc(C)c(C(=O)Nc2ccc(Br)c(C(F)(F)F)c2)c(C)c1	-45.7	18.4*	-12.8	8.3	0.1	0.5
O=C1/C(=C/c2cccc(O)c2)SC(=S)N1CC1CCCO1 (stereo not given)	-44.1	-2.5	7.0	8.1	/	/
O=C(Nc1ccc2c(c1)OCO2)c1cc(-c2ccccc2Cl)on1	-46.1	17.2*	-33.9	7.3	0.3	3.6
CCC(Oc1ccccc1)C(=O)Nc1ccccc1OC (stereo not given)	-12.2	1.9	-10.4	2.1	/	/
Cc1ccc(S(=O)(=O)Nc2cccc(C(=O)N3CCC(C(N)=O)CC3)c2)cc1	16.7	-4.0	7.4	-4.5	/	/
CCCCCCOc1ccc(NC(=O)CC2C(=O)N(CC)C(=S)N2Cc2ccco2)cc1 (stereo not given)	-15.8	15.2*	-33.5	2.9	-1.2	-9.0
Cc1c(NC(=O)Oc2ccccc2)sc(=S)n1C	27.5	15.1*	-34.0	-6.0	0.2	42.8*
CCNC(=O)c1cccc(NC(=O)c2cc(C3CC3)nc3c2cnn3C(C)C)c1	3.5	-7.6	18.5	-0.7	/	/
CC(C)(c1ccccc1)c1ccc(OCCN2CCOCC2)cc1	-4.2	14.4*	-53.5	0.9	127.5*	1.1
CC(C)(C)OC(=O)N1CCC[C@H]1C(=O)Nc1ccc(Br)cc1	7.0	0.2	-0.6	-1.6	/	/
CCCCn1c(N)c(N(CCC(C)C)C(=O)COC(=O)Cc2ccc(Cl)cc2)c(=O)[nH]c1=O	-2.5	0.9	-6.1	0.7	/	/
COc1c(C(=O)NC(=S)Nc2nnn(C)n2)cc2ccccc2c1Br	3.1	-0.8	2.0	-0.6	/	/
CCCCNC(=O)CCn1c(=O)c2ccccc2n(Cc2ccc(Cl)cc2)c1=O	4.9	17.8*	-47.4	-0.8	1.1	-1.9
COc1ccc(C(=O)Nc2ccccc2)cc1NC(=O)c1ccc([N+](=O)[O-])cc1	-25.2	3.8	-14.1	5.4	/	/
COc1ccc2[nH]cc(CCNC(=O)C3CCCO3)c2c1 (stereo not given)	11.0	42.1*	-138.9	-2.4	3.2	34.8*
Cc1ccc(Cl)cc1NC(=O)c1cc2ccccc2cc1O	-41.0	22.2*	2.0	7.8	4.9	15.7
COc1ccc(NC(C)C(=O)Nc2cccc(S(=O)(=O)N3CCOCC3)c2)cc1OC (stereo not given)	-4.1	3.8	-9.6	1.0	/	/
COc1cc(-c2nc3ccc(C)cn3c2Nc2ccc3c(c2)OCCO3)ccc1O	-13.1	42.9*	-108.0	2.5	3.1	38.8*
Cc1csc(=Nc2c(C)n(C)n(-c3ccccc3)c2=O)n1-c1ccccc1	-3.1	3.6	2.7	0.6	/	/
CC(C)CN1C(Nc2ccccc2)=NC[C@@H]1C	12.9	-1.2	-18.2	-2.8	/	/
COc1cc(CNCCc2ccccc2)cc(Br)c1OCC(=O)Nc1ccccc1C	-54.0	18.3*	-45.1	10.4	10.8	9.9
c1ccc(-c2cc(-c3nnc4n3N=C(c3ccc5ccccc5c3)CS4)[nH]n2)cc1	-11.6	15.4*	-65.9	2.2	6.1	14.9
O=C(C1=COCCO1)N1CCN(c2nc3ccc([N+](=O)[O-])cc3s2)CC1	7.1	16.2*	-49.0	-1.1	82.8*	5.8
O=c1[nH]c2ccccc2cc1-c1nnn(-c2ccccc2)n1	9.2	20.7*	-38.4	-1.7	59.5*	-2.3
COc1ccccc1CNC(=O)[C@@H](NC(=O)C1CCN(C(=O)[C@@H]2CCCN2C(=O)OC(C)(C)C)CC1)C(C)C	12.7	5.7	-3.6	-2.5	/	/
SMILES	OPRM1-OPRD1 inv	HTR5A ag	HTR5A inv ctr	MOR-DOR ag-1	MOR-DOR ag-2	HTR5A ag confirm
Cc1nn(Cc2ccc(F)cc2)c2sc(C(=O)Nc3nccs3)cc12	-66.3	21.2*	-56.5	9.2	3.7	0.4
NC(=S)NNC(=O)COc1ccccc1O	16.3	0.8	9.2	-3.2	/	/
Cc1cccnc1NC(=O)c1ccc2c(c1)NC(=O)C(C)S2 (stereo not given)	10.1	2.8	-7.5	-1.6	/	/
COc1ccc(C)cc1NC(=O)C1CCCCN1S(=O)(=O)c1ccccc1 (stereo not given)	9.2	6.4	3.8	-2.4	/	/
C=CCc1cccc2cc(C(=O)N3CCN(C(=O)c4ccccc4)CC3)c(=O)oc12	2.0	16.3*	-48.5	-0.2	0.0	-3.5
COc1ccc(N2CCN(C(=O)c3ccc(CNS(=O)(=O)c4ccc(C)cc4)cc3)CC2)cc1	-1.2	1.2	0.9	0.2	/	/
CCOC(=O)c1c(C2CC2)csc1NC(=O)COC(=O)CCS(=O)(=O)c1ccc(C)cc1	11.0	-3.6	9.0	-2.1	/	/
COC(=O)C1(Cc2cc(-c3ccc([N+](=O)[O-])cc3)no2)CCN(C(=O)OC(C)(C)C)CC1	-26.8	-0.1	2.4	4.7	/	/
COc1ccc(CCNC(=O)CSc2nc3sc(C(=O)O)c(C)c3c(=O)[nH]2)cc1OC	12.8	1.1	-15.7	-2.4	/	/
C/C(=N\Nc1ccc(S(=O)(=O)N2CCOCC2)cc1[N+](=O)[O-])C(C)C	-13.1	-0.5	1.3	2.5	/	/
CN1CCN(c2ccc(S(=O)(=O)N3CCOCC3)cc2)CC1	13.0	-0.9	-4.4	-1.9	/	/
C[C@]12CCC3c4ccc(OCC(=O)O)cc4CCC3C1CCC2=O (stereo not given in full)	20.9	-0.4	1.6	-4.7	/	/
CNC(=S)N1N=C(c2ccc(C)cc2)CC1c1ccc(Br)cc1 (stereo not given)	-7.1	18.0*	-43.0	1.5	1.4	4.1
O=[N+]([O-])c1ccccc1S(=O)(=O)N1CCN(c2ccccc2)CC1	10.2	0.6	-2.0	-2.1	/	/
NC(=O)c1ccc(SCC(=O)NC2CCCCC2)c([N+](=O)[O-])c1	-14.4	14.5*	7.8	3.0	2.2	1.4
O=C(CN1C(=O)CSc2ncccc21)NCCN1CCOCC1	4.2	16.1*	-47.9	-0.8	0.3	1.2
COc1cccc(N2CCN(Cc3ccco3)CC2)c1	7.2	15.3*	-42.5	-1.4	0.9	-5.9
Cc1cc(C(C)(C)C)cc(C)c1CC1=NCCN1	3.8	90.5*	-235.9	-0.7	0.1	90.1*
Cn1c(O)c(C2=c3ccccc3=NC2=O)[nH]c1=S	-11.5	7.3	-5.0	2.3	/	/
COC/C=C/C1=CC2=CC(=O)C(C)(OC(=O)c3cnc4ccccc4n3)C(=O)C2=CN1CCCOC(C)C (stereo not given)	-9.0	17.7*	-45.0	1.6	42.0*	0.0
CCN(CC)c1ccc(-c2nn3c(-c4n[nH]c5c4CCC5)nnc3s2)cc1	8.8	16.4*	-17.6	-1.9	9.4	9.1
Cc1nc(N)nc(N)c1CCCc1ccc(Cl)c(Cl)c1	-8.1	17.5*	-30.2	1.6	1.0	-0.2
COc1ccc(-c2nc(N)ncc2-c2ccccc2OC)c(O)c1	14.6	-0.5	1.9	-3.3	/	/

Screening results (PubChem BioAssay)
